Source: PubChem
MCF10A rereplic: inducers of DNA re-replication in MCF 10A breast cells. MCF 10A DNA re-replication, Hoechst nuclear intensity, 48 h. Potency, µM (doses to about 46.1 µM), inactives show at the top dose activity, positive = re-replication, hits mostly activators. hit rate 2.9% among 350,000. AID 624296; note: potency is the fitted concentration of half-maximal effect; % of control where 0% means no effect; nearly all actives have a fitted effect of over 50% in size
Giardia kill: Giardia lamblia killing. hit rate 0.15% among 340,000. activity change, % at 7.66 µM, hits read low. Giardia lamblia trophozoite viability; in the data active = activity change below about -80%; inconclusive = between about -30% and that limit;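 note: parasites exposed to compound for two days anaerobically before the ATP read; % is set by controls: 0 for no effect and ±100 for the full control effect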
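Anaerobic 48 hrs incubation at 37 deg C of 100 trophozoites/well with test compounds; ATPLite 1-Step luminescence, 15-30 min RT, reports cellular ATP as viability.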
ASM inhibitor: inhibitors of human secretory acid sphingomyelinase; P17405; placental ASM, HMU-PC fluorogenic substrate, 60 min; Potency, µM (doses to about 57.5 µM), without a hit: top-dose activity change, negative = inhibition, usual class: inhibitors; hit rate 0.006% among 340,000; AID 504937; note: potency is the fitted concentration of half-maximal effect
Target sequence (P17405 47-631 limits assumed): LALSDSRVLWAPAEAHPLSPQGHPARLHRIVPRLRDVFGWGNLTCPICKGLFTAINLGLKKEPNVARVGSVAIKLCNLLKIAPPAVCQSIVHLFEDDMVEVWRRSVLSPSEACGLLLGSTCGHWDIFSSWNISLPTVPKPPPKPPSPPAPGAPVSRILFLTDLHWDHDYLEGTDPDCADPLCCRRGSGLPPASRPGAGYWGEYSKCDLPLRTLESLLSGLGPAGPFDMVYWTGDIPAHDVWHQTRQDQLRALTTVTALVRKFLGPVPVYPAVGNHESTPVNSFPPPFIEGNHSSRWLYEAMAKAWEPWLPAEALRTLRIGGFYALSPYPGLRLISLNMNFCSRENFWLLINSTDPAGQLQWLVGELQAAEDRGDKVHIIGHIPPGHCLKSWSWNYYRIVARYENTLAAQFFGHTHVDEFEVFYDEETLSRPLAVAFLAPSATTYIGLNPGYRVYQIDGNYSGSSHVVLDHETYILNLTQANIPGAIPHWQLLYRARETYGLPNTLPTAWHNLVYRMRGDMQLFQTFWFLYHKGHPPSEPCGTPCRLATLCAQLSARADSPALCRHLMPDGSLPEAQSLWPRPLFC
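Human placenta-derived ASM preincubated with compound 10 min at room temperature, then reacted with 9 uM (final) fluorogenic HMU-PC substrate for 60 min at 37 C. Stop solution raises pH to 10; fluorescence read at Ex 386/Em 447 nm.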
KB-3-1 cytotox: KB-3-1 parental cell cytotoxicity. KB-3-1 viability, CellTiter-Glo ATP luminescence, 72 h. Potency, µM (doses to about 46.1 µM), most hits filed as cytotoxic. hit rate 1.4% among 400,000; note: potency is the fitted concentration of half-maximal effect; % is set by controls: 0 for no effect and ±100 for the full control effect; nearly all actives have a fitted effect of over 60% in size
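Here the drug-naive KB-3-1 line serves as comparator for MDR sub-line selectivity; cells received compound titrations, 72 h at 37 °C, then CellTiter-Glo readout.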
KB-V1 cytotox: kills drug-selected multidrug resistant KB-V1 cells; KB-V1 MDR cells viability, CellTiter-Glo, 72 h; Potency, µM (highest dose often 46.1 µM), actives largely listed as cytotoxic; hit rate 3.4% among 400,000; AID 1347076; note: potency is the fitted concentration of half-maximal effect; % is set by controls: 0 for no effect and ±100 for the full control effect; nearly all actives have a fitted effect of over 60% in size
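Cytotoxicity via CellTiter-Glo luminescence after 72 h compound exposure at 37 degrees C. Cells: drug-selected KB-V1 line, DMEM phenol-red free plus 10% FBS. Compounds tested at multiple concentrations; normalized data fitted to concentration-effect curves.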
SW480 rerep: induces DNA re-replication in SW480 colon adenocarcinoma cells | Potency, µM (highest dose often 46.1 µM), inactives show top-dose re-replication activation, usual class: activators | AID 624297 | hit rate 1.8% among 340,000 | SW480 DNA re-replication, Hoechst DNA content imaging, 48 h; note: potency is the fitted concentration of half-maximal effect; % of control where 0% means no effect; nearly all actives have a fitted effect of over 55% in size
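First, 250 cells per well were seeded. Next, compound or vehicle (23 nL) was pinned in, plates sat 48 hr at 37 C. Finally Hoechst was added for 40 min before fluorescence scanning.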
Numbers without * were called inactive; i = inactive; ? = inconclusive; nt = no result shown; ! = not confirmed by another sample; [ ] = another dose, or the depositor's remark. Hits are enriched below; roughly 6.9% of the tested compounds scored in any of these assays. Unless noted, calls come from the whole dose curve; as a rule, active = well fitted curve in the direction sought with a large enough effect; inconclusive = small, poorly fitted or top-dose-only effect, or another doubt; inactive = no such curve, though single readings can be large; an effect the other way counts as inactive or inconclusive.

SMILES | MCF10A rereplic | Giardia kill | ASM inhibitor | KB-3-1 cytotox | KB-V1 cytotox | SW480 rerep
COc1cccc2c1OCC/C2=N\NC(=O)C(C)Oc1ccc([N+](=O)[O-])cc1 (centres undefined) | ? | 7 | -2% | i | i | 6%
O=C(Nc1ccc2c(c1)OCCO2)c1ccccn1 | 3% | ? | 1% | 18µM* | ? | 1%
Fc1ccc(CN2CCN(c3ncnc4scc(-c5ccc(F)cc5)c34)CC2)cc1 | ? | 0 | -2% | i | i | 2%
CC(=O)Oc1ccc(C2=Cc3ccc(OC(C)=O)cc3OC2C)cc1 (centres undefined) | 4.1µM* | 8 | 17% | ? | ? | ?
Cc1cc(N2CCN(C(=O)c3ccoc3)CC2)n2nc(-c3ccccc3)cc2n1 | nt | nt | nt | i | i | nt
N#C/C(=C\c1ccc(F)cc1)C(=O)NCC1CCCO1 (centres undefined) | nt | nt | nt | i | ? | nt
COc1cc(C2CC(=O)N(Cc3cccc(F)c3)c3ccccc3S2)cc(OC)c1OC (centres undefined) | nt | nt | nt | ? | 16µM* | nt
COc1ccc(Cn2c(SCc3ccc(C(=O)NC4CCCCC4)cc3)nc3ccncc32)cc1 | nt | nt | nt | i | i | nt
Oc1[nH]c2ccccc2c1N=Nc1ccccn1 | -3% | 8 | -7% | i | i | -5%
Cc1ccc(C(=O)Nc2ccc(S(=O)(=O)N3CCCC3)cc2)o1 | -1% | -1 | 1% | i | ? | 2%
Cc1cc(/C=N\NC(=O)CC(=O)NC2CCCCC2)c(C)n1-c1ccc(Cl)cc1 | 20% | 2 | -7% | i | 21µM* | 10%
COc1c(C)cc(Br)cc1C(=O)Nc1cccc(NC(=O)c2ccco2)c1 | ? | -29 | -2% | i | 3.3µM* | -2%
Cc1ccc(-n2c(C)nc3c(cnn3-c3ccc(C)c(C)c3)c2=O)cc1C | -3% | -27 | -18% | i | i | 15%
c1ccc2sc(C3CCN(Cc4nnnn4Cc4ccc5c(c4)OCO5)CC3)nc2c1 | ? | -1 | -17% | 23µM* | 16µM* | 4%
Cc1noc(NS(=O)(=O)c2ccc(N/C=C\C(=O)c3ccc4c(c3)OCO4)cc2)c1C | 5.8µM* | -13 | 11% | i | i | 7%
O=C1CC(c2cccs2)Cc2nc(NCC3CCCO3)ncc21 (centres undefined) | 20% | 25 | -1% | i | 16µM* | -4%
CCn1c(SCC(=O)N2CCc3ccccc3C2)nc2c1c(=O)n(C)c(=O)n2C | 3% | -9 | -3% | i | i | -15%
COc1ccc(NC(=O)Cn2c(=O)n(CCC(=O)NCc3ccccc3OC)c(=O)c3ccccc32)cc1Cl | nt | nt | nt | i | ? | nt
CCc1ccc(NC(=O)Cn2c(=O)n(Cc3ccc(C)cc3)c(=O)c3cccnc32)cc1 | nt | nt | nt | i | i | nt
COc1ccc(-c2cc(C(F)(F)F)nc(SCC(=O)N(C)Cc3ccccc3)n2)cc1 | nt | nt | nt | i | i | nt
CSc1nc2c(c(=O)n1Cc1ccccc1)SC(C)C2 (centres undefined) | 7% | 6 | -3% | i | ? | ?
O=[N+]([O-])c1ccc(/C=C/c2nc3ccc([N+](=O)[O-])cc3[nH]2)cc1 | -1% | -20 | -3% | i | 3.7µM* | -4%
Cc1ccccc1OCc1n(CC(=O)OC2CC(C)CCC2C(C)C)c2ccccc2[n+]1C (centres undefined) | 1.8µM*! | -2 | -23% | ? | i | ?
O=C(C[n+]1ccccc1Cl)c1ccc(O)c(O)c1 | nt | nt | nt | ? | i | nt
CCn1c(=O)c(=O)[nH]c2cc(C(=O)NCc3ccc(F)cc3)ccc21 | 14% | 9 | 1% | i | i | -4%
SMILES | MCF10A rereplic | Giardia kill | ASM inhibitor | KB-3-1 cytotox | KB-V1 cytotox | SW480 rerep
COc1cc(C(CC(=O)O)n2cnnn2)ccc1OC(C)C (centres undefined) | 8% | -7 | -2% | i | i | -9%
CC1(C)Cc2c(c(N3CCOCC3)nc3snc(N)c23)CO1 | 10µM* | -9 | 4% | 20µM* | i | -6%
Cc1ccc(S(=O)(=O)N2CCN(C(=O)c3ccc(N4CCCC4)c([N+](=O)[O-])c3)CC2)cc1 | 2% | 11 | ? | i | ? | ?
CC1(C)[N+]([O-])=C2C(=[N+]([O-])C1(C)C)c1ccccc1/C2=N\O | -1% | -98* | 0% | i | i | -1%
O=S(=O)(Nc1ccc(-n2cnnn2)cc1)c1cccc(F)c1 | 8% | 1 | -5% | i | i | -36%
CCN1CCN(c2cccc(Nc3nn4c(=O)c5ccccc5nc4s3)c2)CC1 | nt | nt | nt | i | i | nt
COc1cc(C(C(=O)NC2CCCCC2)N(C(=O)Cc2c[nH]c3ccccc23)c2ccc(C)cc2)cc(OC)c1OC (centres undefined) | 4% | 13 | -7% | ? | 23µM* | 11%
CCOc1ccc2c(c1)OC1(CCC(C)C1)CC2=O (centres undefined) | 0% | ? | -1% | i | i | 3%
CN(C)CCOc1ccc2c(c1)C(=O)C(=Cc1ncc([N+](=O)[O-])n1C)C2 | nt | nt | nt | ? | 3.7µM* | nt
Cc1ccc(-c2cc(C(=O)O)c3ccccc3n2)c(C)c1 | ? | -11 | 2% | i | i | -8%
COc1ccc(Br)cc1C(=O)Nc1cccc(NC(=O)c2ccco2)c1 | 5% | -14 | -13% | i | 9.2µM* | -9%
Clc1ccc(Cn2ncc3c(NCc4ccco4)ncnc32)c(Cl)c1 | ? | -7 | -8% | ? | ? | ?
Cc1nc2ccccn2c1C(=O)/C=C/c1cccc([N+](=O)[O-])c1 | ? | 5 | 1% | 2.6µM* | ? | 4.1µM*
CC1CCCN(C(=O)C2CCN(C(=O)Nc3ccccc3)CC2)C1 (centres undefined) | 14% | 7 | 2% | i | i | -13%
CCc1ccc(NCc2cc3ccc(OC)cc3n(CC(=O)Nc3c(C)cc(C)cc3C)c2=O)cc1 | nt | nt | nt | i | i | nt
Cc1cc(C)n2c(=O)c3ccc(Cl)cc3nc2c1C#N | ? | -9 | 213% | i | i | ?
CO/N=C/c1ccc(N2CCN(C(=O)c3ccc(C)cc3)CC2)c([N+](=O)[O-])c1 | 19% | 8 | -6% | ? | 9.2µM* | 1%
COc1ccc(C)cc1S(=O)(=O)N(C)CC(=O)NC1CCCC1 | 2% | -13 | 4% | i | 12µM* | ?
O=C(C1CCCN(S(=O)(=O)c2cccs2)C1)N1CCN(c2cccc(Cl)c2)CC1 (centres undefined) | nt | nt | nt | i | i | nt
O=C(Cc1cccs1)N1CCN(c2nc(-c3ccc(Cl)cc3)cs2)CC1 | 26% | 9 | -23% | i | 8.2µM* | 11%
COC(=O)C1=C(C(=O)OC)C(C(=O)OC)N2C=CC=CC2=C1C(=O)OC (centres undefined) | nt | nt | nt | i | i | nt
N/N=C/C(=N\Nc1ccc(Cl)cc1)C(=O)c1ccncc1 | -2% | -10 | -16% | i | i | 10µM*
